Laboratory results reported in PubChem BioAssay AID1724 (National Center for Advancing Translational Sciences (NCATS), 2009).
Results filed as inconclusive are left out. The source made the active and inactive calls. Calls come from the whole dose curve; as a rule, active = well fitted inhibition curve with a large enough effect; inconclusive = small, poorly fitted or top-dose-only effect, or effect the other way; inactive = no such curve, though single readings can be large or run the other way.

Assay: Confirmation Concentration-Response Assay for Inhibitors of the ERK Signaling Pathway using a Homogeneous Screening Assay
Conditions: HEK293 cells, hormone-stimulated phospho-ERK AlphaScreen; series mostly up to 40.9 µM
Description: qHTS Assay for Inhibitors of the ERK Signaling Pathway using a Homogeneous Screening Assay
NIH Chemical Genomics Center [NCGC]
NIH Molecular Libraries Screening Centers Network [MLSCN]
Assay Submitter (PI): Dr. Wei Zheng, NCGC/NIH
The Ras/extracellular-signal-regulated kinase (ERK) mitogen activated protein (MAP) kinase signaling pathway (ERK1/2 cascade) plays is a key role in transmitting signals from the cell surface to the nucleus (Nishida and Gotoh 1993; Chang and Karin, 2001). The cascade is initiated by the small G-protein Ras, which recruits Raf […], where activation occurs. Alternatively, this pathway can be activated by elevating intracellular cAMP.
Activation of the ERK pathway is essential in increased cell division and cell survival. Sustained and constitutive activation of the ERK pathway, however, has been linked to uncontrolled cell proliferation, increased cell survival, and tumor progression. Thus, the ERK has been as an attractive target for cancer chemotherapy in the past few years (Sebolt-Leopold and Herrera, 2004). Given its physiological and pathological importance, assessment of ERK phosphorylation has been broadly performed in both basic research and drug discovery. Most assays for the measurement of ERK phosphorylation use the antibody-based detection methods, such as western blot and ELISA. These assays require multiple reagent additions with cell wash steps and are not suitable for high-throughput screening.
The current cell-based ERK phosphorylation assay was performed using AlphaScreen platform. AlphaScreen is a two bead-based proximity-dependent chemical energy transfer luminescent assay platform. The assay reagents (ERK SureFire(TM) kit) were supplied from TGR BioSciences (Australia). In the presence of specific antibodies, phosphorylated ERK will bring "donor" and "acceptor" beads to a proximity range (<200 nm), and subsequently lead a chemical luminescent reaction upon exciting donor beads with 680 nm laser. To exclude the assay-related false positives, we used a biotinylated rabbit IgG to perform counter-screen. The biotinylated antibody mimics the phosphorylated ERK1/2 for bringing streptavidin coated beads and protein-A coated beads to a proximity range for the AlphaScreen detection.
NCGC Assay Protocol Summary:
HEK293 cells stably expressing type-1 vasopressin receptor (V1b) were maintained in DMEM medium (Invitrogen, Carlsbad, CA) at 37C under a humidified atmosphere containing 5% CO2 and 95% air. The medium contained 10% FBS, 2 mM L-glutamine, non-essential amino acid, pyruvate and 50 U/ml penicillin and 50 ug/ml streptomycin (Invitrogen). The aliquots of frozen cells were stored at -135C and used for the compound screening. All compounds were screened as titrations from 0.6 nM to 46 uM final concentration. Vasopressin was used to stimulate the ERK phosphorylation pathway. The ERK phosphorylation in cells was determined using an AlphaScreen assay kit provided by PerkinElmer. Data were normalized to the controls for basal activity (DMSO only) and 100% activation (25 nM vasopressin). AC50 values were determined from concentration-response data modeled with the standard Hill equation.
(1) Seed 4 ul/well of resuspended frozen HEK293 cells containing 2000 cells in white 1536-well plates for overnight with 1% FBS at 37C under a humidified atmosphere containing 5% CO2 and 95% air.
(2) Add 23 nL compounds in DMSO solution. The final titration was 0.6 nM to 46 uM.
(3) Incubate at 37C for 30 min.
(4) Dispense 0.5uL vasopressin (25 nM in final)
(5) Incubate at 37C for 5 min.
(6) Dispense 0.5uL of 1:2 diluted 5x lysis buffer.
(7) Incubate at 37C for 10 min.
(8) Dispense 1.5uL of mixture of activation buffer and reaction buffer with AlphaScreen beads (streptavidin donor beads and protein-A acceptor beads, 10 ng/well for each).
(9) Incubate at room temperature for 5 hr.
(10) Detect the assay plate in an EnVision plate reader (PerkinElmer) using the AlphaScreen detection mode.
[…]

SMILES | Potency
CCOC(=O)c1ccc(NC(=O)c2ccc(C)c(S(=O)(=O)N3CCOCC3)c2)cc1 | 8.91 µM (active)
CC1(C)OC(c2ccccc2)=C/C(=C/C=C2C(=O)c3ccccc3C2=O)O1 | 14.1 µM (active)
CN(C)c1ccc(-c2ccc3ncnc(NCc4ccccc4)c3c2)cc1 | 15.8 µM (active)
C/C(=N\Nc1nnc(-c2ccccc2)c(-c2ccccc2)n1)c1cccc([N+](=O)[O-])c1 | inactive
O=C1c2ccccc2C(=O)c2c1cccc2N1CCCC1 | 17.8 µM (active)
C=CS(=O)(=O)c1ccc(Oc2ccc(S(=O)(=O)C=C)cc2)cc1 | 7.08 µM (active)
CN(C)CCCn1cc(C2=C(c3c[nH]c4ccccc34)C(=O)NC2=O)c2ccccc21 | 1.26 µM (active)
O=C(Nc1ccc(-c2cn3ccsc3n2)cc1)c1ccc(F)c(S(=O)(=O)N2CCOCC2)c1 | 12.6 µM (active)
Cc1noc(NS(=O)(=O)c2ccc(NC(=O)COc3ccc(Cl)cc3Cl)cc2)c1C | inactive
COc1ccc(CC(=O)Nc2cccc(-c3nnc(-c4cccc(C)c4)o3)c2)cc1OC | 4.47 µM (active)
Cn1c(=O)cc(Nc2ccccc2)c2c(=O)n(-c3ccccc3)c(=O)n(-c3ccccc3)c21 | 8.91 µM (active)
COc1cc(C(=O)Nc2nc(-c3cccs3)cs2)cc(OC)c1OC | 12.6 µM (active)
COc1ccc(C(=O)Nc2ccc(-c3ccc(C)o3)cc2)cc1S(=O)(=O)N1CCOCC1 | 10 µM (active)
Cc1ccc(NNc2c(C)nc3ccccc3nc2=O)cc1 | inactive
CS(=O)(=O)CCNCc1nc(-c2ccc3ncnc(Nc4ccc(OCc5cccc(F)c5)c(Cl)c4)c3c2)cs1 | inactive
COc1ccc2[nH]cc(CCNc3ncnc4ccc(-c5ccc(C(=O)N(C)C)cc5)cc34)c2c1 | 31.6 µM (active)
Cc1sc2ncnc(Sc3nnnn3-c3ccc(Cl)cc3)c2c1C | inactive
O=C(Nc1ccc(N2CCN(C(=O)c3ccco3)CC2)c(Cl)c1)c1cc2ccccc2o1 | 7.94 µM (active)
CCN(C1CCCCC1)S(=O)(=O)c1ccc(S(=O)(=O)NCc2ccncc2)cc1 | inactive
COc1ccc(CC(=O)Nc2cccc(-c3nnc(-c4ccc(C)cc4)o3)c2)cc1OC | 5.62 µM (active)

SMILES | Potency
O=C(Nc1ccc(N2CCN(C(=O)c3ccccc3)CC2)cc1)c1cc2ccccc2o1 | 12.6 µM (active)
COc1ccc(C(=O)OC(COc2ccccc2)Cn2ccnc2)cc1 (stereo not given) | 15.8 µM (active)
CN(C)c1ccc(Nc2c3c4c(cccc4n(C)c2=O)C(=O)c2ccccc2-3)cc1 | 14.1 µM (active)
CCCNc1ncnc2sc(C)c(C)c12 | inactive
CC(/C=C/c1ccccc1)=N\Nc1ccccc1[N+](=O)[O-] | inactive
O=C(Nc1nccs1)c1cc2sccc2n1Cc1ccc(F)cc1 | inactive
CC(=O)N1CCC(=NNc2nc3ccccc3s2)CC1 | inactive
CCCN1C(=O)/C(=C2/C=Cc3ccccc3N2CC)SC1=S | 11.2 µM (active)
COC(=O)c1cc(-c2ccc(OC)c(OC)c2)on1 | 7.08 µM (active)
C=C[C@]1(C)CC(=O)[C@@]2(O)[C@@]3(C)C(O)CCC(C)(C)C3C(O)C(OC(C)=O)[C@@]2(C)O1 (stereo not given in full) | inactive
COc1ccc(N=C2C(=Nc3ccc(OC)cc3)N(c3ccc(OC)cc3)C(=S)N2C)cc1 | 15.8 µM (active)
O=C(Nc1nc(-c2ccccc2)cs1)c1ccc(N2CCOCC2)c([N+](=O)[O-])c1 | 7.08 µM (active)
Cc1nc2ccccc2c2oc(C(=O)N3CCc4ccccc4C3)cc12 | 25.1 µM (active)
COc1ccc(N=C2C(=Nc3ccc(OC)cc3)N(c3ccc(N(C)C)cc3)C(=S)N2c2ccc(OC)cc2)cc1 | 5.62 µM (active)
CCCN(CCC)S(=O)(=O)c1cccc(C(=O)Nc2ccc3c(c2)OCO3)c1 | inactive
N#CC(=C(/N)Sc1ccccc1N)/C(C#N)=C(/N)Sc1ccccc1N | 0.501 µM (active)
c1ccc(Oc2nc(NCc3ccco3)nc(NCc3ccco3)n2)cc1 | inactive
CCCC(=O)N1CCN(c2ccc(NC(=O)c3cc4ccccc4o3)cc2Cl)CC1 | 7.94 µM (active)
CN(C)c1cc2c(Nc3ccc4c(cnn4Cc4ccccc4)c3)ncnc2cn1 | inactive
c1ccc(-c2csc(-c3nc4ccccc4[nH]3)n2)cc1 | 35.5 µM (active)
